Bioassay records as filed in PubChem.
IL-1B inflam inh = blocks inflammasome-driven IL-1 beta release | THP-1 LPS/ATP IL-1B secretion, AlphaLISA, 16 h; stronger effect = lower value | activity change, % at 57.5 µM | actives 4.7% (n = 360,000) | AID 743279; in the data active means activity change below about -50%; inconclusive means mostly about -30% to -49%
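Secreted IL-1B measured by AlphaLISA bead assay after 16 h compound exposure of THP-1 cells; compounds (final up to 57.5 uM) added 1 h before LPS (250 ng/mL) and ATP (1.25 mM) stimulation; lower signal means less secretion.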
HepG2 viability = HepG2 cytotoxicity, counter-screen for TGF-b inhibitors | HepG2 CAGA-GFP viability, ATP luminescence, 18 h | Potency, µM (titrated, usually from 46.1 µM), usual class: cytotoxic | actives 0.76% (n = 410,000) | AID 588856
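HepG2 CAGA-GFP cells (1000/well, DMEM with 1% FBS) received compound, then TGF-beta at 500 pg/mL final, and were incubated 18 hours at 37 degrees C. Viability was read by CellTiter-Glo luminescence. Media-only wells were set as complete cell-killing and DMSO as no toxicity.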
TDP1 inh = TDP1 (human) enzyme inhibition; actives 0.28% (n = 350,000); recombinant TDP1, AlphaScreen DNA substrate cleavage; Q9NUW8; Potency, µM (titrated, usually from 130 µM), most hits filed as inhibitors; further: nearly all actives have a fitted effect of over 40% in size
Target sequence (Q9NUW8 whole entry, looked up): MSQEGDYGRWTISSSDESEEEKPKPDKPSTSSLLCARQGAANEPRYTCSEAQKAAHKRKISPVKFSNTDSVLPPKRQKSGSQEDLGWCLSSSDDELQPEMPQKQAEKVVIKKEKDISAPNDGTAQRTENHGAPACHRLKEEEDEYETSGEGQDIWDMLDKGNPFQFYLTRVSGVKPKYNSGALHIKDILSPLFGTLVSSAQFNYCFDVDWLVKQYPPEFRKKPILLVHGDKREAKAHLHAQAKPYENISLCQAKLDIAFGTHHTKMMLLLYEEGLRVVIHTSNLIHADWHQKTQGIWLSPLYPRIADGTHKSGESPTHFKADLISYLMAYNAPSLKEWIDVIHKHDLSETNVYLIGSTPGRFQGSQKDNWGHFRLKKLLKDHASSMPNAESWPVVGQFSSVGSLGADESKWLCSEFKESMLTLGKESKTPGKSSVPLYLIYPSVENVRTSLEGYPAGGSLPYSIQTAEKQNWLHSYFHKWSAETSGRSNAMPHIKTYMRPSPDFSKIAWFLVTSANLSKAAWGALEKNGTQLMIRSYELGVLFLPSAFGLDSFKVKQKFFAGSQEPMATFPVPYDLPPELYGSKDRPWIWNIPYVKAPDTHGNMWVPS
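E. coli-derived human Tdp1, 1 nM final. Cpd preinc 15 min RT; substrate 15 nM final, 5 min RT; AS bead mix 10 ug/ml final, 10 min RT. Signal loss = tyrosine-FITC cleavage. No-enzyme wells = max signal.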
TGFb SMAD3 inh = blocks TGF-b signaling | HepG2 CAGA-GFP TGF-b/SMAD3 reporter, GFP fluorescence, 18 h; TGF-beta stimulated, 500 pg/mL final | actives 1.2% (n = 410,000) | Potency, µM (highest dose often 46.1 µM), usual class: inhibitors; further: nearly all actives have a fitted effect of over 65% in size
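First, reporter cells (HEPG2 CAGA-GFP) rested 2 h at 37 degrees C. Next, compounds were pinned in and TGF-beta added to 500 pg/mL final. After 18 h, GFP was imaged per cell and summed per well.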
DT40 TDP1 no CPT = qHTS for Inhibitors of human tyrosyl-DNA phosphodiesterase 1 (TDP1): qHTS in cells in absence of CPT; actives 15% (n = 420,000); Potency, µM (titrated, usually from 46.2 µM), usual class: inhibitors; AID 686978, 2013; DT40 Tdp1-/- hTDP1 cells, no CPT, ATP luminescence, 48 h; further: nearly all actives have a fitted effect of over 55% in size
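No-CPT arm: Tdp1-/-;hTDP1 DT40 cells (400/well) plus compounds, incubated ≥48 hr at 37 °C. Readout CellTiter-Glo luminescence.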
TDP1 cell CPT = DT40-hTDP1 cell growth loss with CPT | actives 12% (n = 420,000) | chicken DT40 Tdp1-/-;hTDP1 cells + 20 nM CPT, ATP luminescence, 48 h | Potency, µM (top dose mostly 46.2 µM), actives largely listed as inhibitors; further: nearly all actives have a fitted effect of over 55% in size
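Chicken DT40 Tdp1-/- cells stably complemented with human TDP1 were seeded at 400 cells/well in medium containing 20 nM camptothecin, exposed to pin-transferred compounds, and grown at 37 °C for at least 48 hr. Viability was read as ATP luminescence.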
Each line names hits and unclear results; the compound was inactive in the other large screens; ! = not active in a repeat. The list is not random: actives were taken first. Their share in the collection is about 19%. Unless noted, the call rests on the fitted dose curve; in most records, active means well fitted curve in the direction sought with a large enough effect; inconclusive means small, poorly fitted or top-dose-only effect, or another doubt; inactive means no such curve, though single readings can be large; an effect the other way counts as inactive or inconclusive.

CCOc1cc(CNn2cn[nH]c2=S)cc(Cl)c1OCc1ccccc1F	TGFb SMAD3 inh inconclusive, DT40 TDP1 no CPT 14.6µM, TDP1 cell CPT inconclusive
Nc1nccnc1C(=O)OCC(=O)NCCc1ccc(Cl)cc1	none
O=C(Nc1ccc(Oc2ccccc2)nc1)C1CCN(Cc2ccco2)CC1	none
COc1ccc(C2=Nn3c(nnc3-c3cccc(OC)c3)SC2)cc1	none (no result: IL-1B inflam inh, HepG2 viability, TGFb SMAD3 inh, DT40 TDP1 no CPT, TDP1 cell CPT)
Cc1ccc(CCNC(=O)c2nn(C)c3c2CSc2ccccc2-3)cc1	none (no result: IL-1B inflam inh)
O=C(CCCCCn1c(=S)[nH]c2ccc(N3CCOCC3)cc2c1=O)NCc1ccc(Cl)cc1	DT40 TDP1 no CPT inconclusive, TDP1 cell CPT inconclusive
COc1cc(NC(=O)Cc2cccs2)cc(OC)c1	DT40 TDP1 no CPT 18µM, TDP1 cell CPT inconclusive
CCCCNc1c(-c2ccc(SC3CCCCC3)c(OC)c2)nc2ccc(Cl)cn12	DT40 TDP1 no CPT 16.4µM, TDP1 cell CPT inconclusive (no result: TDP1 inh)
O=c1[nH]c(=O)c2nc(-c3ccc(Cl)cc3)cnc2[nH]1	DT40 TDP1 no CPT inconclusive
CCn1c(=O)c2c(nc3n2CCCN3CCc2ccc(OC)c(OC)c2)n(C)c1=O	TGFb SMAD3 inh inconclusive, DT40 TDP1 no CPT inconclusive (no result: TDP1 inh)
CN(CC(=O)Nc1cccc(F)c1)C(=O)C1CC(=O)N(Cc2ccccc2)C1 (stereo not drawn)	none
CCc1ccccc1OCC(=O)Nc1ccc(S(=O)(=O)Nc2nc(C)cc(C)n2)cc1	DT40 TDP1 no CPT inconclusive (no result: IL-1B inflam inh)
NC(N)=Nc1nc(-c2ccccc2)c2ccccc2n1	TGFb SMAD3 inh inconclusive, DT40 TDP1 no CPT 14.6µM, TDP1 cell CPT 25.9µM (no result: IL-1B inflam inh)
CC(C)c1ccc(NC2CCCN(C(=O)c3ccc(N4CCOCC4)cc3)C2)cc1 (stereo not drawn)	DT40 TDP1 no CPT 16µM, TDP1 cell CPT inconclusive
COc1ccc(NC(=O)NC(C)c2c(-n3cccc3)sc3c2CCN(C)C3)c(OC)c1 (stereo not drawn)	TGFb SMAD3 inh inconclusive, DT40 TDP1 no CPT 23µM, TDP1 cell CPT inconclusive (no result: IL-1B inflam inh)
O=C1CC[C@@H](OCc2ccccc2)CCN1CC[C@H](Sc1ccccc1)c1ccccc1	TGFb SMAD3 inh inconclusive, DT40 TDP1 no CPT 18.4µM, TDP1 cell CPT 15.8µM (no result: TDP1 inh)
Cc1c2cnn(CC(=O)NCC(C)c3ccccc3)c(=O)c2c(C)n1Cc1cccc(Cl)c1 (stereo not drawn)	DT40 TDP1 no CPT inconclusive (no result: IL-1B inflam inh)
CCCCCCC(=O)N(O)C1CC(=O)N(c2ccc(Br)cc2)C1=O (stereo not drawn)	IL-1B inflam inh -82, TGFb SMAD3 inh inconclusive, DT40 TDP1 no CPT 18µM, TDP1 cell CPT 21µM
COc1ccccc1NC(=O)c1cc2n(n1)C(C(F)(F)F)CC(c1ccc3c(c1)OCO3)N2 (stereo not drawn)	IL-1B inflam inh inconclusive, TGFb SMAD3 inh inconclusive, DT40 TDP1 no CPT 18µM, TDP1 cell CPT 16µM
Cc1cc(C)c(NC(=O)c2ccc(CN3CCc4ccccc4C3)cc2)c(C)c1	TGFb SMAD3 inh inconclusive, DT40 TDP1 no CPT 12µM, TDP1 cell CPT 16µM
NC(=O)CC(NC(=O)Cc1ccc(Br)cc1)c1ccc(NC2CCCCCC2)c([N+](=O)[O-])c1 (stereo not drawn)	IL-1B inflam inh inconclusive, DT40 TDP1 no CPT inconclusive, TDP1 cell CPT 18µM
CC(=O)C(C(c1ccccc1)N1CCOCC1)N1CCOCC1 (stereo not drawn)	DT40 TDP1 no CPT 18.4µM, TDP1 cell CPT inconclusive (no result: TDP1 inh)
COc1ccc(OC)c(NC(=O)CN(Cc2ccccc2)S(C)(=O)=O)c1	none
O=C(CCn1c(=O)c2cccn2c2cccnc21)N1CCN(c2ccccc2F)CC1	DT40 TDP1 no CPT 23.1µM, TDP1 cell CPT inconclusive (no result: IL-1B inflam inh)
Cc1cccc(C(=O)Nc2nsc(N)n2)c1	none (no result: TDP1 inh)
CCN(CC)C(=O)c1ccc(/C=C/c2c[nH]c3ccccc23)[n+](C)c1	DT40 TDP1 no CPT inconclusive
O=C1CCCc2cc3c(cc21)CCCC3	none (no result: TDP1 inh)
Cc1ccc(C)c(C(=O)CCC(=O)N2CCN(c3cccc(C(F)(F)F)c3)CC2)c1	TGFb SMAD3 inh 11µM, DT40 TDP1 no CPT 12µM, TDP1 cell CPT 15µM
